Laboratory results published in PubChem BioAssay (NCI).
Compounds without any hit were thinned out: in the full panel of roughly 83,000, 20% have a hit.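 Activity criterion: percent growth below 10, measured after cells in 96-well plates were exposed to a single compound concentration for 48 hours.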 Active and inactive are the calls of the source.

These molecules were tested on HCT-116 colon (assay: NCI-60 one-dose screen, 48 h (100 = growth as untreated, 0 = no growth, -100 = all killed)). Settings: 10 µM unless noted.

| Compound | growth |
| --- | --- |
| O=C(CC12CC3CC(CC(C3)C1)C2)NCCOCCOCCNC(=O)c1cc2c(o1)C(=O)c1ccccc1C2=O | -8.18% (active) |
| CCN(CC)CCCNC(=O)c1ccc(N)cc1 | 94.8% (inactive) |
| CCCCCCCCc1cc[n+](CC(=O)c2ccc(Br)cc2)cc1 | -43.1% (active) |
| CC/C=C/[C@@H]1C=C[C@@H]2CCC[C@H]2[C@@H]1CC[C@H](O)[C@H](C)N | -76.2% (active) |
| N#Cc1c(NC(=O)c2ccc(Br)cc2)sc2c1CCCC2 | 22.3% (inactive) |
| O=[N+]([O-])c1ccc2[nH]cc(-c3c4ccsc4cc4[nH]c5ccc([N+](=O)[O-])cc5c34)c2c1 | 2.78% (active) |
| Cc1nc(Nc2ccc(N)cc2)c2ccccc2n1 | 95.3% (inactive) |
| CCCCN(Cc1ccc(C(=O)NO)cc1)C(=O)Nc1ccc(OCCCCCCCCCn2cc(CCCCC(=O)N[C@H](C(=O)N3C[C@H](O)C[C@H]3C(=O)NCc3ccc(-c4scnc4C)cc3)C(C)(C)C)nn2)cc1 | 20.9% (inactive) |
| COc1ccc(OC)c(/C=C2\COc3ccc(O)cc3C2=O)c1 | 66.9% (inactive) |
| CCOC(=O)C1=C(C)NC(SCc2nnc(-c3ccc(Cl)cc3)o2)=NC1c1ccc(Cl)cc1Cl (centres undefined) | 28.8% (inactive) |
| O[C@H]1CO[C@H]2[C@@H]1OC[C@@H]2Oc1ccc(Nc2ccnc(Nc3ccc(O[C@H]4CO[C@H]5[C@@H]4OC[C@@H]5O)c(Cl)c3)n2)cc1Cl | 9.14% (active) |
| COc1ccc(-n2nnc(C(=O)NCCc3c[nH]c4ccc(F)cc34)c2C)cc1 | 93.5% (inactive) |
| CC(=O)Nc1ccc2c(c1)Cc1c(F)cccc1-2 | 108% (inactive) |
| O=C1c2cccc3c(-c4ccc(-c5nc6c7ccccc7c7ccccc7c6[nH]5)cc4)ccc(c23)C(=O)N1CCN1CCNCC1 | -12.3% (active) |
| C=C(C=O)C1CCC2(C(=O)O)CCC3(C)C(CCC4C5(C)CCC(O)C(C)(C)C5CCC43C)C12 (centres undefined) | -92.3% (active) |
| NC(=O)CC1(O)C=C(Br)C(=O)C(Br)=C1 | -61.9% (active) |
| Cc1ccc(-n2nnc(C3=NCCc4c3[nH]c3ccc(Cl)cc43)c2C)cc1 | 71.6% (inactive) |
| CCN(CC)CC(O)CNc1c2ccc(Cl)cc2nc2ccc(OC)cc12 (centres undefined) | -32.1% (active) |
| C=C1C(=O)O[C@H]2[C@H]1CC/C(C(=O)NCCCCCCCCNC(=O)/C1=C/CC[C@@]3(C)O[C@H]3[C@H]3OC(=O)C(=C)[C@@H]3CC1)=C\CC[C@@]1(C)O[C@@H]21 | 29.7% (inactive) |
| NS(=O)(=O)c1cn(-c2ncnc3nc[nH]c23)ccc1=O | 94.5% (inactive) |

| Compound | growth |
| --- | --- |
| O[C@H]1CO[C@H]2[C@@H]1OC[C@@H]2Oc1ccc(Nc2nc(Nc3ccc(F)c(Cl)c3)ncc2F)cc1Cl | 105% (inactive) |
| N#Cc1c(NC(=O)c2cccc(C(F)(F)F)c2)sc2c1CCC(=O)C2 | -63.7% (active) |
| Cc1cc(-c2ccccc2)cc(SC#N)[n+]1[O-] | 36% (inactive) |
| CSc1nc(N)c(CNC(C)c2ccccc2)c(=O)n1C (centres undefined) | 92.2% (inactive) |
| Nc1c(-c2nc3ccc(Br)cc3c(=O)[nH]2)nnn1-c1ccccc1 | 48.2% (inactive) |
| CN1CCN(c2ccc3nc(/N=C/c4ccc5sc(-c6ccc([N+](=O)[O-])cc6)nc5c4)sc3c2)CC1 | 107% (inactive) |
| C/C(Cc1ccc(Cl)cc1)=C(/c1ccc(Cl)cc1)c1ccc(OCCN(C)C)cc1 | 16.5% (inactive) |
| Cc1ccc(NC(=O)C(Cl)Cl)cc1 | 96.5% (inactive) |
| Cc1cnc(Nc2ccc(N3CCN(C)CC3)cc2)nc1Nc1ccc(Cl)c(NS(=O)(=O)C(C)(C)C)c1 | 8.83% (active) |
| CCn1c(Sc2nnc(NC(=O)CSC(=S)N3CCCCC3)s2)nc2c1c(=O)n(C)c(=O)n2C | 87.7% (inactive) |
| CNC(=O)c1cc(Oc2ccc3nc(Nc4cc(Cl)cc(Cl)c4)ccc3c2)ccn1 | 49% (inactive) |
| C[C@@H]1CC[C@@H]2[C@@H]1[C@H](OC(=O)/C=C/c1ccccc1)[C@]1(C3CCCCC3)C[C@@H](NC(=O)CO)[C@@]2(C)O1 | 85.7% (inactive) |
| O=C1CCC(N2C(=O)c3cccc(NCCCC4CCN(CCNC(=O)c5cc6c(o5)C(=O)c5ccccc5C6=O)CC4)c3C2=O)C(=O)N1 (centres undefined) | -56.9% (active) |
| CC(=[N-])N1CCC[C@@H](Nc2c3ccccc3nc3ccccc23)C1.[Cl][Pt].[NH-]CCC[NH-] | 14.9% (inactive) |
| Cc1ccc2c(n1)C(=O)C(Oc1ccc(F)cc1)=CC2=O | 90.8% (inactive) |
| O=S(=O)(NCCNc1cc(-c2c(-c3cccc(O)c3)nc3sccn23)ccn1)c1ccc(Cl)cc1 | 57.4% (inactive) |
| CN(C)CCOC(=O)Nc1ccc(Cl)cc1 | 86.8% (inactive) |
| CCCCCCCCN(CCCCCCCC)C(=N)c1ccnc2ccccc12 | -92.3% (active) |
| COc1cc(-c2ncn(/C=C\c3nnco3)n2)cc(C(F)(F)F)c1 | 3.16% (active) |
